# From PubChem BioAssay
# Sampled rows, rich in hits. Any-hit rate of the full collection: about 3%.
# ERK AVP inh = blocks ERK signaling stimulated by vasopressin | HEK293-V1b, vasopressin-stimulated pERK AlphaScreen | 72,000 compounds, 0.99% hits | AID 995 | Potency, µM (top dose mostly 57.5 µM), without a hit: at the highest dose activity, negative = inhibition, most hits filed as inhibitors; also: potency is read from the fitted curve at half-maximal effect; % is scaled to controls: 0 for no effect and ±100 for the full control effect; nearly all actives have a fitted effect of over 55% in size
#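 HEK293 cells stably expressing V1b receptor, seeded overnight in 1% FBS, were treated with compounds for 30 min at 37C, then stimulated 5 min with 25 nM vasopressin; phospho-ERK read by AlphaScreen SureFire after lysis.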
# UbGFP stabilizer = ubiquitin-GFP accumulation via proteasome inhibition. Ubiquitin-GFP reporter cells, proteasome inhibition, GFP fluorescence; response scale: untreated = 0%, 10 µM MG-132 = 100%. Potency, µM (titrated, usually from 45.9 µM), for the others: top-dose activation (GFP accumulation), hits mostly activators. 67,000 tested, under 10 active. AID 526; active = well fitted activation curve with a large enough effect, not every such curve was filed as active; inconclusive = small, poorly fitted or top-dose-only effect, or another doubt; inactive = no such curve, though single readings can be large or run the other way; also: potency is read from the fitted curve at half-maximal effect
#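 Proteasome block read as GFP accumulation: ubiquitin(G76V)-GFP U2OS cells exposed to compound (2.9 nM–46 uM) for 4 hr at 37 C. Normalization used untreated cells as 0% and 10 uM MG-132 as 100%; concentration-response curves fitted.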
# Hsp90 Hop PPI = changes Hsp90-Hop TPR2A binding signal, up or down. AlphaScreen TPR2A-His6 binding biotin-Hsp90 C-terminal peptide. Potency, µM (titrated, usually from 57 µM), for the others: top-dose activity change, negative = inhibition. 71,000 compounds, 0.44% hits; active = well fitted curve in either direction with a large enough effect; inconclusive = small, poorly fitted or top-dose-only effect, or another doubt; also: potency is read from the fitted curve at half-maximal effect; % is scaled to controls: 0 for no effect and ±100 for the full control effect
# GFP derepression = epigenetic modulators derepressing GFP locus in mouse cells; mouse C127i GFP locus derepression, cytometry, 30 h; AID 597; Potency, µM (top dose mostly 46.1 µM), for the others: at the highest dose GFP derepression (activation); 68,000 compounds, 0.09% hits; also: % of control where 0% means no effect
#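 Murine C127i mammary cells carrying a silenced, stably integrated CMV-driven GFP reporter were treated with compound for 30 hours at 37 C. After PBS washes, GFP-positive cells were counted by laser-scanning microplate cytometry.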
# HBB splice mod = modulators of hemoglobin beta chain splicing. 65,000 compounds, 0.06% hits. Potency, µM (series often up to 46.1 µM), for the others: at the highest dose activation, actives largely listed as activators. HBB splicing reporter cell assay, activation; EGFP reporter with mutant IVS2-654 intron; response scale: normalised to 500 nM splice-correcting PNA; also: potency is read from the fitted curve at half-maximal effect; 0% is about no effect
#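 Compounds were applied for 2 days to HeLa EGFP-654 cells, 500/well in Optimem with 2% FCS. The reporter's EGFP is disrupted by mis-splicing of beta-globin intron IVS2-654. Readout: summed well GFP fluorescence from 488 nm laser scanning; reference was 500 nM antisense […] 654 PNA.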
# Tau filament bind = binds recombinant human tau filaments. P10636. recombinant tau filaments, thioflavin S fluorescence, 15 h; filaments grown with octadecylsulfate alongside compound. Potency, µM (titrated, usually from 57.1 µM), without a hit: top-dose activity change, negative = inhibition. 71,000 compounds, 2% hits;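 also: potency is read from the fitted curve at half-maximal effect; % is scaled to controls: 0 for no effect and ±100 for the full control effect; actives lower thioflavin S fluorescence by blocking filaments or displacing dye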
# Target sequence (P10636 whole entry, looked up): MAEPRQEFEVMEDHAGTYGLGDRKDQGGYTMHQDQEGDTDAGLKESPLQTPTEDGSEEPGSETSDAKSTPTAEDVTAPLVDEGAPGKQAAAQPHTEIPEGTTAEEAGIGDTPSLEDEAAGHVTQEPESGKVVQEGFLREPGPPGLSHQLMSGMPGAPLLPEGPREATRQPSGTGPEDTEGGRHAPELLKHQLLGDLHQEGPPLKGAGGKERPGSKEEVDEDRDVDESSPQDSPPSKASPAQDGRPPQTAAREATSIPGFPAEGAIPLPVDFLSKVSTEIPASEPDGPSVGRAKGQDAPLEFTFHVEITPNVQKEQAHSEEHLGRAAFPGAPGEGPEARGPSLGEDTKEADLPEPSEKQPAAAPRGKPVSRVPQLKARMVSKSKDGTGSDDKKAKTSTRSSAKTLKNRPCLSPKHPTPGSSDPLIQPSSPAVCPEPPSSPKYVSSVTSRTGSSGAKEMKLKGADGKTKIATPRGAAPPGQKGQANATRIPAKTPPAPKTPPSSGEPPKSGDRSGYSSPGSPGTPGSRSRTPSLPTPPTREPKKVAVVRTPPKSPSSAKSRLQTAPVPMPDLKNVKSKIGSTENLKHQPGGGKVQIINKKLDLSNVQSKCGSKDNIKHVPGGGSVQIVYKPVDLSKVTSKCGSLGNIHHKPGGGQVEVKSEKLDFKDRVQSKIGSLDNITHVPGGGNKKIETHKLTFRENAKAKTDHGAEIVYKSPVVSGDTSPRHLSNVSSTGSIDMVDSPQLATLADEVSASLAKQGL
#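 Thioflavine S fluorescence (ex 450, em 510 nm) reports filaments formed from 1 uM human tau plus 30 uM ODS over 15 h at 37 C (10 mM HEPES pH 7.4, 100 mM NaCl, 5 mM DTT); compounds displacing dye or blocking filaments lower signal.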
# * = called active by the depositor; ? = inconclusive; nt = not tested or not shown; [ ] = dose if it differs, or a comment. Unless noted, calls follow the shape of the dose curve; as a rule, active = well fitted curve in the direction sought with a large enough effect; inconclusive = small, poorly fitted or top-dose-only effect, or another doubt; inactive = no such curve, though single readings can be large; an effect the other way counts as inactive or inconclusive.
SMILES,ERK AVP inh,UbGFP stabilizer,Hsp90 Hop PPI,GFP derepression,HBB splice mod,Tau filament bind
O=C(Nc1ccc(N2CCN(c3ccc(O)cc3)CC2)cc1)Oc1ccccc1,-24%,0%,-10%,3%,3%,2µM*
COc1cccc(Cn2c(=O)c(-c3ccc(F)c(F)c3)nc3cncnc32)c1,-21%,7%,-12%,3%[9.22 µM],-1%,10µM*
O=C(c1cccc(-n2cnnn2)c1)N1CCOCC1,-12%,3%,2%,-3%,-1%,-9%
COc1ccc2[nH]cc(CCNc3ccnc(-c4ccc5c(c4)OCO5)n3)c2c1,32µM*,6%,?,0%[9.22 µM],1%,?
COc1cc2c3c(c1)/C(=C1/SC(NC(C)=O)=NC1=O)C(=O)N3C(C)(C)C=C2C,26%,-4%,25µM*,2%,-2%,-16%
COCCN(CCOC)S(=O)(=O)c1ccc(C(=O)Nc2nc(-c3ccncc3)cs2)cc1,25µM*,8%,0%,4%,-1%,37%
COC(=O)c1ccc(C2c3c(oc4cc(C)c(C)cc4c3=O)C(=O)N2CCCN(C)C)cc1 (stereo unspecified),-17%,3%,-5%,3%,0%,10µM*
[Cu].[O-]/N=C1/C(=[OH+])Nc2ccccc21.[O-]Nc1c(O)[nH]c2ccccc12,7%[11.5 µM],-5%[9.17 µM],-2%[11 µM],-7%[9.22 µM],1%[9.22 µM],-13%[11.4 µM]
O=c1[nH]ncc2ccccc12,-3%,nt,-2%,nt,-1%,-5%
O=c1ccn([C@H]2O[C@H](CO)[C@@H](O)[C@@H]2O)c(=O)[nH]1,nt,1%,0%,-5%[9.22 µM],nt,?
Cc1coc(NC(=O)CSc2nc(-c3ccncc3)cc(C(F)(F)F)c2C#N)n1,13%,-2%,-3%,10µM*,nt,?
O=c1c(-c2ccccc2)nc2cnc(N3CCNCC3)nc2n1Cc1ccc(F)cc1,15%,8%,-1%,0%[9.22 µM],0%,47%
CNCCCCCCCCSc1nc(C(C)C)ccc1C(=O)c1cccs1,-59%,6%,-6%,-1%,nt,13µM*
O=c1oc2cc(N=Cc3ccc4c(c3)OCO4)ccc2c2ccccc12,-7%[11.5 µM],2%[9.17 µM],-2%[11 µM],10%[9.22 µM],2%[9.22 µM],2%[11.4 µM]
CCN(CCO)C[C@H]1CCC[C@H]2CCCC[C@@H]21,13%[11.5 µM],6%[9.17 µM],-2%[11 µM],2%[9.22 µM],4%[9.22 µM],-6%[11.4 µM]
CCN(CC)c1cccc(O)c1,1%,nt,-4%,nt,0%,-5%
O=C(O)CNCCc1ccccc1,-15%[11.5 µM],-6%[9.17 µM],-1%[11 µM],9%[9.22 µM],1%[9.22 µM],4%[11.4 µM]
COc1cccc2[nH]c3c(N4CCCCC4)ncnc3c12,20µM*,-5%,-1%,-5%,-2%[57.5 µM],7%
Cc1c(C(=O)O)c(O)cc2c1C(=O)c1c(O)c([C@@H]3O[C@H](CO)[C@@H](O)[C@H](O)[C@@H]3O)c(O)c(O)c1C2=O,nt,4%,?,-2%[9.22 µM],nt,-28%
O=C(O)[C@H]([C@H]1NCCS1)N1C(=O)c2ccccc2C1=O,-25%[11.5 µM],-2%[9.17 µM],-2%[11 µM],-3%[9.22 µM],2%[9.22 µM],10%[11.4 µM]
